Records with an inconclusive call do not appear. The source made the active and inactive calls. The call rests on the fitted dose curve; in most records, active means well fitted curve in the direction sought with a large enough effect; inconclusive means small, poorly fitted or top-dose-only effect, or another doubt; inactive means no such curve, though single readings can be large; an effect the other way counts as inactive or inconclusive.
Columns and labels:
HACAT = assay: qHTS assay to identify novel small-molecules to repurpose for Merkel cell carcinoma treatment (AID 1296009); conditions: MCC and control cell lines, CellTiter-Glo viability, 72 h; at 44.8 µM (top of the series) unless noted; further: nearly all actives have a fitted effect of over 60% in size
How it was run: (§1)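 CellTiter-Glo luminescence after 72 hr compound exposure at 37 degree celsius gave cell viability. Libraries NPC and MIPE were run as 8- and 11-point dose responses; RLUs normalized to DMSO (negative) and no-cell (cytotoxicity) controls.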

NIH3T3 = assay: as above; conditions: MCC and control cell lines, CellTiter-Glo viability, 72 h; at 44.8 µM (top of the series) unless noted
How it was run: as §1

C33A = assay: Primary qHTS to identify gynecologic anti-cancer compounds using libraries of approved drugs and bioactive compounds (AID 1345084); conditions: Gynecologic cancer cell panel viability, ATPlite luminescence, 48 h; series mostly up to 57.5 µM; further: nearly all actives have a fitted effect of over 55% in size
How it was run: (§2)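 Cells, 1,000 per well, were allowed to settle for 16 h at 37 C before compound addition. Five concentrations were tested for 48 h, and viability was read by ATPlite luminescence after 15 min at room temperature.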

CAOV3 = assay: as above; conditions: Gynecologic cancer cell panel viability, ATPlite luminescence, 48 h; series mostly up to 57.5 µM
How it was run: as §2

CASKI = assay: as above; conditions: Gynecologic cancer cell panel viability, ATPlite luminescence, 48 h; series mostly up to 57.5 µM
How it was run: as §2

Es-2 = assay: as above; conditions: Gynecologic cancer cell panel viability, ATPlite luminescence, 48 h; series mostly up to 57.5 µM
How it was run: as §2

HeLa = assay: as above; conditions: Gynecologic cancer cell panel viability, ATPlite luminescence, 48 h; series mostly up to 57.5 µM
How it was run: as §2

Hek293T = assay: as above; conditions: Gynecologic cancer cell panel viability, ATPlite luminescence, 48 h, control line for the selectivity index; series mostly up to 57.5 µM
How it was run: as §2

JEG-3 = assay: as above; conditions: Gynecologic cancer cell panel viability, ATPlite luminescence, 48 h; series mostly up to 57.5 µM
How it was run: as §2

Measured: Potency

Nc1ncnc2c1C(=O)N(c1ccc(C3CCC(CC(=O)O)CC3)cc1)CCO2 (configuration not stated)
inactive: all assays above

O=C1C(Cl)=C(N2CCOCC2)C(=O)N1c1ccc(Cl)c(Cl)c1
inactive: HACAT inactive [at 17.4 µM] | NIH3T3 inactive [at 17.4 µM] | C33A | CAOV3 | CASKI | Es-2 | HeLa | Hek293T | JEG-3

C[C@@H]1O[C@@H](O[C@H]2[C@H](Oc3cc(O)c(C(=O)CCc4ccc(O)cc4)c(O)c3)O[C@H](CO)[C@@H](O)[C@@H]2O)[C@H](O)[C@H](O)[C@H]1O
inactive: all assays above
